# Reference: PubChem BioAssay AID889 (National Center for Advancing Translational Sciences (NCATS), 2007)
# Hit rate of the full screen: of about 75,000 compounds, about 15 (0.02%) were called active. About 3% were inconclusive and are not listed. This is one part of a sample in which actives are shown more often than they occur. Unmarked numbers belong to inactive results. The call rests on the fitted dose curve; in most records, active means well fitted inhibition curve with a large enough effect in the main read-out, with a control signal flat (not every such curve was filed as active); inconclusive means small, poorly fitted or top-dose-only effect, or a change in a side signal; inactive means flat fitted curve, though single readings scatter.
# Target: Caspase-7 (Homo sapiens) (UniProt P55210)
# Assay: qHTS Assay for Allosteric/Competitive Inhibitors of Caspase-7; on activity change, negative = inhibition: % of control where 0% means no effect
# Settings: recombinant caspase-7, Ac-DEVD-AFC fluorescence rate; series mostly up to 57.5 µM; activity change, negative = inhibition: at the top concentration
# Potency means the concentration at half of the fitted maximal effect.
# Sequence of Caspase-7 (Homo sapiens) (P55210 24-198 limits assumed): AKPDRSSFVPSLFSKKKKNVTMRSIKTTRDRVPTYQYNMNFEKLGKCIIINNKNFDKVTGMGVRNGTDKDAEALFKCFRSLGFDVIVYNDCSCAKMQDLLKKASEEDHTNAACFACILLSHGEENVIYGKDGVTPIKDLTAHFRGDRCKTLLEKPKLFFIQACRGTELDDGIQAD
# Sequence of Caspase-7 (Homo sapiens) (P55210 207-303 limits assumed): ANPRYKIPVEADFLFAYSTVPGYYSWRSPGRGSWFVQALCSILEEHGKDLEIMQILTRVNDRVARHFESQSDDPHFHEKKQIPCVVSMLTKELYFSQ
SMILES,"activity change, negative = inhibition",Potency
O=C(NCc1ccco1)c1cc(-c2cccnc2)nc2ccc(Cl)cc12,-1.35%,–
COc1ccccc1N1CCN(C[C@@H]2CN3C(=O)N(C)c4ccccc4C3=N2)CC1,1.97%,–
COC(=O)[C@@H]1C[C@@]2(O)[C@@H](O)[C@@H](O)[C@@H](O)C[C@H]2N1Cc1ccc(C)s1,-1.65%,–
COC(=O)[C@@H]1C[C@@]2(O)[C@H](O)[C@H](O)[C@H](O)C[C@H]2N1Cc1ccc(C)s1,-0.351%,–
Nc1nc2nc(Cl)[nH]c2c(=O)[nH]1,1.16%,–
CC(C)N(CCNC(=O)c1ccc(-n2c(=O)c(=O)[nH]c3ccccc32)cc1)C(C)C,1.72%,–
Cc1cccc(-c2cc(=O)c3cc(C)ccc3o2)c1,-5.03%,–
CN(C)/C=N/c1cc(=O)n(C)c(=O)n1CC1CC1,-0.251%,–
CC(C)[C@H]1CC[C@@H](C)C[C@H]1O,0.98%,–
Cc1c(NC(=O)Nc2ccccc2Cl)sc(=S)n1C,-4.46%,–
O=C(NCc1ccccn1)c1ccc2nc(-c3ccco3)c(-c3ccco3)nc2c1,–,25.1 µM (active)
CN1CCC(CNC(=O)c2ccc(-n3c(=O)c(=O)[nH]c4ccccc43)cc2)CC1,-0.892%,–
O=C(Nc1cccc(Cl)c1)OCc1ccccn1,1.86%,–
COc1ccc(C2C(C(=O)N3CCN(c4ccc(OC)cc4)CC3)c3ccccc3C(=O)N2C)cc1 (centres undefined),1.08%,–
C=C1C(=O)C23C(O)C1CCC2[C@]12COC3(O)C(O)C1C(C)(C)CC[C@H]2O (some centres undefined),-5.51%,–
CC(=O)OCC(=O)C1CCC2C3CCC4=CC(=O)CC[C@@]4(C)C3CC[C@]12C (some centres undefined),-2.96%,–
Cc1cc(C)c(C)c(S(=O)(=O)Nc2ccc(O)cc2)c1C,0.495%,–
CC[C@@H]1Cc2cc(O)ccc2C2=C1c1ccc(O)cc1C[C@H]2CC,-8.12%,–
Clc1ccc(C2[C@H]3CN(CC4CCCCC4)[C@H](c4ccccc4)C34CC2(c2cccnc2)C4)cn1 (some centres undefined),-2.48%,–
CO[C@H]1COC(=O)CCC[C@@H](C)[C@H](OC)COC(=O)[C@@H](C)NC(=O)C/C=C\[C@@H]1C,0.707% [at 11.5 µM],–
O=C(Nc1nsc(-c2ccccc2)n1)c1ccncc1,0.285%,–
O=C(COc1ncnc2ccccc12)NC(=O)NCc1ccccc1,-0.802%,–

SMILES,"activity change, negative = inhibition",Potency
COc1ccc(S(=O)(=O)N2CCCC2)c(C)c1C,-0.0387%,–
C[C@@H]1O[C@@H](OC[C@H]2O[C@@H](Oc3c(-c4cccc(O)c4O)oc4cc(O)cc(O)c4c3=O)[C@H](O)[C@@H](O)[C@@H]2O)[C@H](O)[C@H](O)[C@H]1O,-1.32%,–
COc1cccc(N2CCN(C(=O)C3CCCN(S(=O)(=O)c4cnc[nH]4)C3)CC2)c1 (centres undefined),1.11%,–
CCC(CCC(C)C1CCC2C3CC=C4CC(O)CC[C@@]4(C)C3CC[C@@]12C)C(C)C (some centres undefined),0.256%,–
Cc1ccc(CNC(=O)C2CCCN(S(C)(=O)=O)C2)cc1 (centres undefined),-4.02%,–
O=C(CC1CCCCC1)Nc1c2c(nn1-c1ccc(F)cc1)CS(=O)(=O)C2,-1.72%,–
CN1CCCC1CCO[C@@](C)(c1ccccc1)c1ccc(Cl)cc1 (some centres undefined),-1.39%,–
COC1C[C@@H](O[C@@H]2C(C)C(=O)OC(C)C(C)C(O)C(C)C(=O)[C@@]3(CO3)CC(C)C(OC3OC(C)CC(N(C)C)C3O)C2C)OC(C)[C@@H]1O (some centres undefined),2.56%,–
O=C(O)CC(C(=O)O)C(CC(=O)O)C(=O)O (centres undefined),0.506%,–
Cc1cccn2c(=O)c3cc(C(=O)NCc4ccccn4)n(C)c3nc12,0.28%,–
CC(C)=CCC/C(C)=C/CC/C(C)=C/CC/C(C)=C/CO,0.242%,–
CCCCOC(=O)CNc1nnc(SCC(=O)OCC)[nH]c1=O,0.456%,–
O=C(NCc1ccccn1)c1cc2ccccc2oc1=O,-0.481%,–
CC1CC[C@@]23CCC4(C)[C@@]5(C)CCC6C(C)(C)C(O)CC[C@@]6(C)C5C=C[C@@]4(OC2=O)C3C1C (some centres undefined),2.11%,–
COc1ccc(-c2nc3cnc(OC)nc3n(Cc3ccc(F)cc3)c2=O)cc1,-10.3%,–
CCC1=C(OC(=O)N(CC)CC)N2C(=O)OC(=NCCc3c[nH]c4ccccc34)[C@]2(C)[C@H]2C1=CC[C@H]1C(=O)N(CC)C(=O)[C@H]12,-2.47%,–
O=C(C1=C(O)C(=O)N(Cc2ccccc2)C1c1cccnc1)c1ccco1 (centres undefined),-0.988%,–
Cc1cccc(-n2c(O)c(C=Nc3ccccc3N)c(=O)[nH]c2=O)c1,-4.62%,–
CCCc1nc2c(C)cc(-c3nc4ccccc4n3C)cc2n1Cc1ccc(-c2ccccc2C(=O)O)cc1,-5.24%,–
CCOC(=O)C1CCCN(C(=O)c2ccc(CS(=O)(=O)c3ccc(Br)cc3)o2)C1 (centres undefined),-1.53%,–
Cc1cc(NC(=O)CCC(=O)N(c2cccc(F)c2)C(C(=O)NC2CCCC2)c2ccncc2)no1 (centres undefined),0.523%,–
CCC(CC)C(=O)Nc1cc(C(=O)OC)cc(C(=O)OC)c1,0.195%,–
